# From PubChem BioAssay (NCATS)
# Where “and” joins values, the source holds several entries; their conditions need not be identical. Equal values may be shown once. Records with an inconclusive call do not appear. Calls of active or inactive are those of the source. The call rests on the fitted dose curve.
# Assay: Primary qHTS to identify inhibitors of SARS-CoV-2 cell entry (AID 1645846); further: nearly all actives have a fitted effect of over 45% in size
# Conditions: SARS-CoV-2 pseudovirus cell entry assay, luminescence; activity change, negative = inhibition: at 57.1 µM (top of the series) unless noted; series mostly up to 57.1 µM
# Source text: Assay Provider: Wei Zheng, Ph.D.
# National Center for Advancing Translational Sciences, National Institute of Health, Rockville, MD.
# SARS-CoV-2 spike protein, within the viral envelope, mediates viral attachment and infection of host cells. The SARS-CoV-2 spike protein specifically binds to the host receptor ACE2 (Angiotensin-converting enzyme 2). This interaction promotes endocytosis of the viral particle, additional events lead to viral-host cell membrane fusion and release of the viral contents, allowing viral replication.
# While SARS-CoV-2 requires BSL-3 facilities for live virus work, pseudotyped partices (PP) that incorporate SARS-CoV-2 spike proteins without replication elements could facilitate studies on viral entry mechanisms in a BSL-2 setting. This PP cell entry assay could also enable screening of small molecule compound libraries in BSL-2 setting to identify inhibitors of SARS-CoV-2 cell entry.
# PROTOCOL TABLE (format as described by Inglese J, Shamu CE and Guy RK. 2007)
# SEQUENCE No. (e.g., 1, 2, 3, etc.); […] (e.g., Cells, Incubation, Reagent, etc.); VALUE and DESCRIPTION.
# 1. Cells. Seed 1500 HEK293-ACE2 cells (Expi293F with stable expression of human ACE2) in 2 uL/well media (DMEM, 10% FBS, 1x L-glutamine, 1x Pen/Strep, 1 ug/ml puromycin) in white 1536-well assay plates (Greiner #782073).
# 2. Incubation. Incubate at 37C with 5% CO2 overnight (~16 h).
# 3. Compounds. Dispense 23 nL/well compounds in DMSO via pin transfer.
# 4. Incubation. Incubate for 1 hr at 37C 5% CO2.
# 5. Reagent. Dispense 2 uL/well of SARS-CoV-2-S pseudotyped particles. [a] PPs are produced with murine leukemia virus pseudotyping. [b] SARS-CoV-2-S is Wuhan-Hu-1 sequence (BEI #NR-52420) with C-terminal 19 amino acid truncation.
# 6. Centrifuge. […]
# 7. Incubation. Incubate at for 48 hr at 37C 5% CO2
# 8. Centrifuge. Remove supernatant with gentle centrifugation using a Blue Washer (BlueCat Bio).
# 9. Reagent. Dispense 4 uL/well of Bright-Glo Luciferase detection reagent (Promega #E2620).
# 10. Incubation. Incubate for 5 min at room temperature.
# 11. Detection. Read luminescence signal (Viewlux plate reader, PerkinElmer). Data was normalized with wells containing SARS-CoV-2-S PP as 100%, and wells containing bald PP (no fusion protein) as 0%.
# Potency means the concentration at half of the fitted maximal effect.
Compound,Potency,"activity change, negative = inhibition",outcome
COc1cc(O)c2c(c1)C1OC1C[C@H](O)[C@H](O)C(=O)C=CC[C@H](C)OC2=O (stereo not given in full),35.5 µM (active),,
COCCCc1sc(-c2ccccc2)nc1C(=O)Nc1ccccc1-c1nc2cc(CN3CCCC3)cnc2s1,inactive,,
COc1cc2c(Nc3ccc(NC(=O)c4ccccc4)cc3)ncnc2cc1OCCCN1CCOCC1,7.94 µM (active),,
COc1cc([C@@H]2c3cc4c(cc3[C@H](O)[C@H]3COC(=O)[C@@H]23)OCO4)cc(OC)c1OC,1.26 µM (active),,
CN(C)C(=O)[C@H](O)[C@H](Cc1ccccc1)NC(=O)c1cc2cc(Cl)ccc2[nH]1,,-8.95%,
COc1cc(C(=O)NC2CCN(C)CC2)ccc1Nc1ncc2c(n1)N(C1CCCC1)CCC(=O)N2C(C)C,31.6 µM (active),,
Nc1ncnc2c1c(-c1cnc3[nH]ccc3c1)nn2C1CCCC1,10 µM (active),,
CC1=C(CC(=O)O)c2cc(F)ccc2C1=Cc1ccc(S(C)=O)cc1 (stereo not given),,-11.8%,
CCCCCCCCc1ccc(CCC(N)(CO)CO)cc1,8.91 µM (active),,
CN(C)CC(C)(C)CNc1nn2c(-c3ccccc3)nnc2cc1C1CCC1,,-2.68%,
O=C(Cc1ccc(-c2ccc(OCCN3CCOCC3)cc2)cn1)NCc1ccccc1,,-81.8%,
C[S+](C)CCC(N)C(=O)O (stereo not given),,-29.8%,
C=C(C)[C@@H]1CC[C@]2(C)CC[C@]3(C)[C@H](CC[C@@H]4[C@@]5(C)CC[C@H](O)C(C)(C)[C@H]5CC[C@]43C)[C@@H]12,inactive,,
Cc1cc(Nc2cc(NC(=O)c3c(Cl)cccc3Cl)ccn2)nc(N)n1,1.41 µM (active),,
CO[C@H]1[C@@H](O)CC(OC2[C@@H](O)CC(OC3[C@@H](O)C[C@H](OC4CC[C@@]5(C)C(CCC6C5CC(O)[C@]5(C)[C@H](C7=CC(=O)OC7)CCC65O)C4)O[C@@H]3C)O[C@@H]2C)O[C@@H]1C (stereo not given in full),,-97.7% [at 114 µM],
N#Cc1c(N(CC(=O)O)CC(=O)O)sc(C(=O)O)c1CC(=O)O,,,inactive [at 0.702 µM]
CCOC(=O)C1=C(N)Oc2ccc(Br)cc2C1C(C#N)C(=O)OCC (stereo not given),,-18.1%,
Cn1cnc(-c2cc3nccc(Oc4ccc(NC(=S)NC(=O)Cc5ccccc5)cc4F)c3s2)c1,8.91 µM (active),,
CC(C)NC[C@@H](O)COc1cccc2ccccc12,,-4.9%,
C[C@@H](NC(=O)c1ncnc(N)c1Cl)c1ncc(C(=O)Nc2cc(C(F)(F)F)c(Cl)cn2)s1,,-12.7%,

Compound,Potency,"activity change, negative = inhibition",outcome
COc1ccc(CC2c3cc(OC)c(OC)cc3CC[N+]2(C)CCC(=O)OCCCCCOC(=O)CC[N+]2(C)CCc3cc(OC)c(OC)cc3C2Cc2ccc(OC)c(OC)c2)cc1OC (stereo not given),,-27% and -4%,
O=c1cc(-c2ccccc2)oc2cc(O)c(O)c(O)c12,inactive,,
Cn1cc(C[C@@H](N)C(=O)O)c2ccccc21,,-6.52% [at 11.3 µM],
COc1cc2ncnc(Nc3cc(Br)c(O)c(Br)c3)c2cc1OC,,-28.4%,
Cn1cnc2c(F)c(Nc3ccc(Br)cc3F)c(C(=O)NOCCO)cc21,,-25.1%,
CCOc1nc2cccc(C(=O)OCc3oc(=O)oc3C)c2n1Cc1ccc(-c2ccccc2-c2noc(O)n2)cc1,,-28.5%,
C[C@@H]1CCO[C@H]2Cn3cc(C(=O)NCc4ccc(F)cc4F)c(=O)c(O)c3C(=O)N12,,-84%,
C[C@H](CCC(=O)O)[C@H]1CCC2C3C[C@H](O)[C@@H]4C[C@H](O)CC[C@]4(C)C3CC[C@@]21C (stereo not given in full),,-10.6%,
N[C@H](CO)C(=O)O,inactive,,
Cc1cc(Nc2ncnc3ccc(-c4ccc(CNCCS(C)(=O)=O)o4)cc23)ccc1Oc1ccn2ncnc2c1,inactive,,
CC[C@@]1(O)C(=O)OCc2c1cc1n(c2=O)Cc2cc3cc(O)ccc3nc2-1,,-96.4%,
O=C(c1ccc(C(=O)N2CCC(N3CCCC3)CC2)c(Nc2ccccc2)c1)N1CCC(N2CCCC2)CC1,,-24.6%,
CCOC(=O)N1CCN(/[N+]([O-])=N/Oc2ccc([N+](=O)[O-])cc2[N+](=O)[O-])CC1,,-5.73%,
Nc1nc(NCCNc2ncc(-n3ccnc3)c(-c3ccc(Cl)cc3Cl)n2)ccc1[N+](=O)[O-],,-29.7%,
Cc1csc(-c2nnc(Nc3ccc(Oc4ncccc4-c4ccnc(N)n4)cc3)c3ccccc23)c1,15.8 µM (active),,
Cc1ccc(NC(=O)c2cccc(N(C)C)c2)cc1NC(=O)c1ccc(O)cc1,inactive,,
Nc1ncnc2ccccc12,,2.32%,
COc1ccc(Nc2nccc(NCCO)n2)cc1,inactive,,
C[C@@H](c1ncncc1F)[C@](O)(Cn1cncn1)c1ccc(F)cc1F,,-26.1%,
C=Cc1c(C)c2cc3nc(cc4[nH]c(cc5nc(cc1[nH]2)C(C)=C5CCC(=O)O)c(CCC(=O)OC)c4C)[C@@]1(C)C3=CC=C(C(=O)OC)[C@H]1C(=O)OC,inactive,,
